Data published in PubChem BioAssay (NCATS).
Results filed as inconclusive are left out. Activity calls are given as the source filed them. Unless noted, calls come from the whole dose curve; as a rule, active = well fitted curve in the direction sought with a large enough effect; inconclusive = small, poorly fitted or top-dose-only effect, or another doubt; inactive = no such curve, though single readings can be large; an effect the other way counts as inactive or inconclusive.

Columns and labels:
[1] = qHTS to identify inhibitors of the type 1 interferon - major histocompatibility complex class I in skeletal muscle: primary screen against the NCATS LOPAC collection (AID 1347405); conditions: iHSKM muscle cells, IFN-b-induced MHC-I HiBiT luminescence, 24 h; series mostly up to 45.9 µM
Procedure, shortened: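 CRISPR-engineered immortalized human myoblasts (C25cl48) with HiBiT fused to endogenous HLA-B*08:01, stimulated with 4 ng/ml IFN-beta. LOPAC compounds tested as a 7-point 1:4.3 titration (top 46 uM final), 24 h at 37 C; lytic HiBiT luminescence read.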

[2] = qHTS for inhibitors of adenylyl cyclases using a fission yeast platform: a pilot screen against the NCATS LOPAC library (AID 1347410); conditions: S. pombe CHP2027, fbp1-GFP fluorescence, 18 h; series mostly up to 57.5 µM
Procedure, shortened: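 S. pombe CHP2027 (AC9-GNAS-PDE4D2) carrying a PKA-repressed fbp1-GFP reporter was exposed to LOPAC compounds (final up to 57 µM) for 18 h at 30C in the dark, in EMM with histidine, lysine and uracil; GFP gain-of-signal read by laser scanning cytometry.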

[3] = qHTS to identify inhibitors of the type 1 interferon - major histocompatibility complex class I in skeletal muscle: primary screen against the NCATS Mechanism Interrogation Plate v5.0 (MIPE) Libary (AID 1347411); conditions: iHSKM cells + IFN-b, HiBiT-tagged MHC-I luminescence, 24 h; series mostly up to 45.8 µM
Procedure, shortened: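 Immortalized human myoblasts (C25cl48) with HiBit knocked into endogenous HLA-B*08:01 were stimulated with 4 ng/ml IFN-beta and given compounds in 11-point 1:3 titration from 46 uM. After 24 h at 37 C, lytic HiBiT luminescence was read.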

[4] = Validation qHTS assay for inhibitors of Activation Induced Cytidine Deaminase (AID): UDG Counterscreen signal (AID 1347427); conditions: biochemical UDG counterscreen, fluorescence signal; series mostly up to 115 µM
Procedure, shortened: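 Counterscreen read of UDG activity (2 U/mL, 4/3x) in the FRET deamination format with AID (1 uM, 4/3x), DJC20/DJC23 substrates (250 nM, 4x), 4 h at room temperature. NaOH stop, fluorescence at 560 ex/665 em.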

[5] = target: Single-stranded DNA cytosine deaminase (Homo sapiens) (UniProt Q9GZX7); experiment: Validation qHTS assay for inhibitors of Activation Induced Cytidine Deaminase (AID): AID signal (AID 1347429); conditions: Recombinant AID, FRET ssDNA deamination with UDG, fluorescence; series mostly up to 115 µM
Procedure, shortened: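 FRET deamination assay: 1 uM AID (4/3x stock) with UDG, compound up to 114 uM, then 250 nM DJC20/DJC23 substrate (4x stock) for 4 hr at room temperature. NaOH added, 30 min; fluorescence read 540/590 nm.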

[6] = qHTS for activators of dead-cell proteases activity screened against the NCATS CANVASS Library (AID 1347392); conditions: HepG2 cytotoxicity, dead-cell protease luminescence, 5 h; series mostly up to 91.4 µM
Procedure, shortened: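 Compounds are pin-transferred onto attached HepG2 cells, giving 11 final concentrations. After 5 h at 37C, AAF-aminoluciferin reagent is added and luminescence is recorded at room temperature.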

[7] = Vero-766 cells viability qHTS against the NCATS CANVASS Library: Counterscreen for Zika virus inhibition assay (AID 1347394); conditions: Vero 766 viability, CellTiter-Glo luminescence, 72 h; series mostly up to 91.4 µM
Procedure, shortened: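 Uninfected Vero 766 (African green monkey) cells, 1000/well, attached overnight, then exposed 72 h at 37C to compounds (11-point qHTS). Viability read by CellTiter-Glo luminescence; media-only wells served as 100% inhibition.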

[8] = qHTS for inhibitors of Wild type Zika virus screened against the NCATS CANVASS Library (AID 1347396); conditions: Vero cells, Zika virus CPE, CellTiter-Glo, 72 h; series mostly up to 91 µM
Procedure, shortened: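 Using ATP-based luminescence (CellTiter Glo), this screen scores rescue of Vero 766 cells from wild-type Zika killing at 72 h post-infection. Compounds are tested in a concentration series.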

[9] = Redox Reaction Profiling qHTS: Assay Interference Panel against the NCATS CANVASS Library (AID 1347401); conditions: resazurin-DTT redox cycling, fluorescence, 15 min; series mostly up to 57.1 µM
Procedure, shortened: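 Cell-free redox surrogate: 5 uM resazurin + 200 uM DTT, 50 mM HEPES pH 7.3/50 mM NaCl; cpds pinned, 11-pt qHTS; Ex525/Em598 read t0 and t=15 min, dark.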

[10] = qHTS for inhibitors of Rabies Virus screened against the NCATS CANVASS Library (AID 1347402; calls by dose curve); conditions: Rabies virus infection cell assay; series mostly up to 91 µM
[11] = qHTS for inhibitors of ER calcium dysfunction: SERCaMP assay screened against the NCATS CANVASS Library (AID 1347393); conditions: SH-SY5Y GLuc-SERCaMP (Gaussia luciferase released on ER calcium loss) secretion, thapsigargin, luminescence
Procedure, shortened: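 Thapsigargin-induced ER calcium depletion drives GLuc-SERCaMP secretion from SH-SY5Y cells; compounds given 16 h beforehand were scored by lowered coelenterazine luminescence after 4 h challenge.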

[12] = Viability qHTS for inhibitors of the SERCaMP assay screened against the NCATS CANVASS Library (AID 1347400); conditions: SH-SY5Y SERCaMP cells viability, CellTiter-Glo, 48 h; series mostly up to 183 µM
Procedure, shortened: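 SH-SY5Y-GLuc SERCaMP MJH297-derived cells, 1000/well, plated 4 h, then exposed to compounds in an 11-point qHTS series for 48 h at 37C. Viability read as CellTiter-Glo luminescence.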

[13] = Primary qHTS for Huh7 cytotoxicity: counterscreen for inhibitors of MERS-S pseudotyped particle cell entry (AID 1479147; calls by dose curve); conditions: cell viability read-out; outcome: at 57.1 µM (top of the series) unless noted; series mostly up to 57.1 µM
[14] = Primary qHTS for inhibitors of MERS-S pseudo-typed particle cell entry (AID 1479149; calls by dose curve); conditions: MERS-S pseudotyped particle entry, luciferase; outcome: at 57.1 µM (top of the series) unless noted; series mostly up to 57.1 µM
[15] = Primary qHTS for Vero E6 cytotoxicity: counterscreen for inhibitors of SARS-S pseudo-typed particle cell entry (AID 1479150; calls by dose curve); conditions: cell viability; series mostly up to 57.1 µM

Measured: Potency

Chain of Single-stranded DNA cytosine deaminase (Homo sapiens) (Q9GZX7 whole entry, looked up): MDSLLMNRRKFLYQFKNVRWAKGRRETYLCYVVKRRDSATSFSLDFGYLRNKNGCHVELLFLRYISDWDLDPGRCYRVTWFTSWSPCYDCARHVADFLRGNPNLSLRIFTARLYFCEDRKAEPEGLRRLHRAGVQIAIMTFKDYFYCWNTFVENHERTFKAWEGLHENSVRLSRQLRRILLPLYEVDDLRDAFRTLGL

CC(=O)c1c(O)c(C)c(O)c(Cc2c(O)c3c(c(C(=O)/C=C/c4ccccc4)c2O)OC(C)(C)C=C3)c1O
inactive: [1] | [2] | [3] | [4]
active: [5] 31.6 µM

C[N+]1(C)CCc2cc3c(cc2[C@H]1[C@@H]1OC(=O)c2c1ccc1c2OCO1)OCO3
inactive: [1] | [2] | [4] | [5]

C=CCN1CCC23c4c5ccc(O)c4O[C@H]2C(=O)CC[C@@]3(O)C1C5 (some centres not stated)
inactive: [1] | [2] | [4] | [5]

Cc1c2ccncc2c(C)c2c1[nH]c1ccccc12
inactive: [2] | [4] | [5]
active: [1] 7.08 µM

NC(=O)c1ccc(OCC(O)CN2CC=C(c3ccc(F)cc3)CC2)cc1 (configuration not stated)
inactive: [1] | [2] | [4] | [5]

CCN1C[C@@]2(COC)C3[C@@H](OC)C4[C@@H]1C3([C@@H]1C[C@]3(O)[C@H](OC(=O)c5ccccc5)[C@@H]1[C@]4(OC(C)=O)[C@@H](O)[C@@H]3OC)[C@H](OC)C[C@H]2O
inactive: [1] | [2] | [4] | [5]

N#CCCN
inactive: [1] | [2] | [4] | [5]

O=C1/C(=C/c2ccccc2)C[C@@]2(O)[C@H]3Cc4ccc(O)c5c4[C@@]2(CCN3CC2CC2)[C@H]1O5
active: [1] 2 µM

NC(=O)c1cc(N2CC2)c([N+](=O)[O-])cc1[N+](=O)[O-]
inactive: [1] | [2] | [4] | [5]

COc1ccc2[nH]cc(CCN)c2c1
not listed: [3] | [11] | [12] | [13] | [14] | [15]
inactive: all other assays above

CCCN(CCC)C1CCc2cccc(O)c2C1 (configuration not stated)
inactive: [1] | [2] | [4] | [5]

CCCN1CC[C@@H]2c3cc(O)ccc3CC[C@@H]21
inactive: [1] | [2] | [4] | [5]

CC(C)NP(=O)(NC(C)C)OP(=O)(NC(C)C)NC(C)C
inactive: [1] | [2] | [4] | [5]

Cc1sc2ccccc2c1CC1=NCCN1
inactive: [1] | [2] | [4] | [5]

CN(N=O)c1ccc(O)c(O)c1
inactive: [1] | [2]

Nc1cc2c(ncn2CCOCP(=O)(O)O)c(=O)[nH]1
inactive: [1] | [2]

CC(=O)NBr
inactive: [1] | [2] | [4] | [5]

Cc1cc([C@@H]2CCCN2C)on1
inactive: [1] | [2] | [4] | [5]

[Cl-].[Cl][Pt].[NH2-].[NH2-].c1ccncc1
inactive: [1] | [2]

O=C(NC1CN2CCC1CC2)c1cc2ccoc2cn1 (configuration not stated)
inactive: [1] | [2]

O=S1(=O)N(CCN2CC=C(c3c[nH]c4cc(F)ccc34)CC2)c2cccc3c2N1CCC3
inactive: [1] | [2] | [4]

C[C@H]1C2Cc3ccc(O)cc3[C@@]1(C)CCN2CC1CC1
inactive: [1] | [2]

NC(C(=O)O)c1cc(=O)[nH]o1 (configuration not stated)
inactive: [1] | [2] | [4] | [5]

Oc1ccc2c3c1O[C@H]1c4[nH]c5ccccc5c4C[C@@]4(O)C(C2)N(CC2CC2)CCC314 (some centres not stated)
inactive: [1] | [2] | [4] | [5]

C#CCN[C@H](C)Cc1ccccc1
inactive: [1] | [2] | [4] | [5]

O=C1C[C@@H]2OCC=C3CN4CC[C@]56c7ccccc7N1[C@H]5[C@H]2[C@H]3C[C@H]46
active: [11] 59.6 µM
inactive: [6] | [7] | [8] | [12] | [10] | [13] | [14] | [15]

OCc1cnc[nH]1
inactive: [1] | [2] | [4] | [5]

NC(Cc1cc(O)c(O)cc1O)C(=O)O (configuration not stated)
inactive: [1] | [2] | [4]
active: [5] 3.98 µM

COC(=O)N1CCN(C(=O)Cc2ccc(Cl)c(Cl)c2)C(CN2CCCC2)C1 (configuration not stated)
inactive: [1] | [2] | [4] | [5]

O=c1ccc2[nH]cc(C3=CCNCC3)c2[nH]1
inactive: [1] | [2]

CCCN(CCC)[C@@H]1CCc2cccc(O)c2C1
inactive: [1] | [2] | [4] | [5]

NC(=O)CI
inactive: [1] | [2] | [4] | [5]

CC(C)(C)OC(=O)NC1[C@H]2CNC[C@@H]12 (some centres not stated)
inactive: [1]

NC(N)=NOCC[C@H](N)C(=O)O
inactive: [1] | [2] | [4] | [5]

Clc1cc(I)cc(Cl)c1NC1=NCCN1
inactive: [1] | [2] | [4] | [5]

C[N+]1(C)CCN(c2ccccc2)CC1
inactive: [1] | [2] | [4] | [5]

CC(N)Cc1c[nH]c2ccc(OCc3cccs3)cc12 (configuration not stated)
inactive: [1] | [2] | [4] | [5]

N[C@@H](Cn1oc(=O)[nH]c1=O)C(=O)O
inactive: [1] | [2] | [4] | [5]

NCC(O)c1cc(O)c(O)cc1F (configuration not stated)
inactive: [1] | [2] | [4] | [5]

Cc1[nH]c2ccc(O)cc2c1CCN
inactive: [1] | [2] | [4] | [5]
